# A number with no mark means an inactive call. Inconclusive results are not listed. Entries that show only a call come without a potency. Activity calls are given as the source filed them. Unless noted, the call rests on the fitted dose curve; in most records, active means well fitted curve in the direction sought with a large enough effect; inconclusive means small, poorly fitted or top-dose-only effect, or another doubt; inactive means no such curve, though single readings can be large; an effect the other way counts as inactive or inconclusive.
# How the values were obtained:
# [1] = target: Rap guanine nucleotide exchange factor 3 (Homo sapiens) (UniProt O95398); assay: Confirmatory qHTS for antagonist of cAMP-regulated guanine nucleotide exchange factor 3 (EPAC1) (AID 1645880); conditions: EPAC1 Rap1B-BODIPY-GDP exchange, fluorescence; activity, negative = inhibition: at 115 µM (top of the series); further: nearly all actives have a fitted effect of over 55% in size; further: potency means the concentration at half of the fitted maximal effect
# Procedure, shortened: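 Released BODIPY-GDP fluoresces less than Rap1-bound BODIPY-GDP; the signal is followed at 480/540 nm at 5-min intervals over 30 min, after 5 min at room temperature. Reactions contain 100 nM EPAC1, 250 nM RAP1B-BODIPY-GDP and 50 uM GDP; results are normalized to ATA and DMSO.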
# [2] = target: Rap guanine nucleotide exchange factor 3 (Homo sapiens) (UniProt O95398); assay: Confirmatory qHTS for agonist of cAMP-regulated guanine nucleotide exchange factor 3 (EPAC1) (AID 1645881); further: nearly all actives have a fitted effect of over 75% in size; further: potency means the concentration at half of the fitted maximal effect;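 on activation: EPAC1 catalysed release of BODIPY-GDP from Rap1B seen as fluorescence loss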
# [3] = target: Rap guanine nucleotide exchange factor 4 (Homo sapiens) (UniProt Q8WZA2); assay: Confirmatory qHTS for agonist of cAMP-regulated guanine nucleotide exchange factor 4 (EPAC2) (AID 1645884);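 further: nucleotide exchange releases bodipy-GDP from Rap1 and this lowers its fluorescence; nearly all actives have a fitted effect of over 65% in size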; further: potency means the concentration at half of the fitted maximal effect
# [4] = target: Rap guanine nucleotide exchange factor 3 (Homo sapiens) (UniProt O95398); assay: Counterscreen qHTS for antagonist of cAMP-regulated guanine nucleotide exchange factor 3 (EPAC1) (AID 1645888)
# Procedure, shortened: (§1)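 Rap1B–BODIPY-GDP (250 nM) with 50 uM GDP; compounds pin-transferred to 9.74 nM–152 uM final (activator) or from 7.32 nM upwards (inhibitor). Fluorescence Ex/Em 480/540 nm read at 5 and 30 min, then after adding cAMP or buffer, at room temperature.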
# [5] = target: Rap guanine nucleotide exchange factor 3 (Homo sapiens) (UniProt O95398); assay: Counterscreen qHTS for agonist of cAMP-regulated guanine nucleotide exchange factor 3 (EPAC1) (AID 1645889); further: nearly all actives have a fitted effect of over 40% in size; further: potency means the concentration at half of the fitted maximal effect
# Procedure, shortened: as §1
# [6] = AP1 Signaling Pathway (AID 357; active means well fitted curve in either direction with a large enough effect, not every such curve was filed as active;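 further: ME-180 reporter cells stimulated with EGF at its EC50 level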); conditions: ME-180 (cervical carcinoma) AP-1-bla reporter, EGF-induced, beta-lactamase ratio, 5 h; at 7.69 µM (top of the series) unless noted
# Procedure, shortened: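 Beta-lactamase reporter under AP-1 response element, ME-180 background. Stimulus: EC50 EGF. Compound exposure 5 h, 37 °C. Detection: CCF4, 2.5 h RT, 460/530 nm. Values: AC50 from titration.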
# [7] = NFAT Signaling Pathway (AID 444; active means well fitted curve in either direction with a large enough effect, not every such curve was filed as active;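 further: carbachol stimulus at about its EC50 of 1 µM final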); conditions: Jurkat NFAT-bla M1, carbachol, beta-lactamase ratio, 5 h; at 7.69 µM (top of the series) unless noted
# Procedure, shortened: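 Jurkat cells with NFAT-driven β-lactamase reporter and co-expressed M1 receptor, stimulated with carbachol (final 1 uM, ~EC50), compound titration, 5 h at 37 °C. CCF4 loaded 1 h at RT; 460/530 nm ratio gave %activity and AC50.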
# [8] = Stat Signaling Pathway (AID 446; active means well fitted curve in either direction with a large enough effect, not every such curve was filed as active;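 further: ME-180 cervical cancer cells given 40 pM IL-6 alongside compound; SIE-controlled beta-lactamase reporter measured as 460/530 nm FRET emission ratio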)
# Procedure, shortened: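 Overnight-plated ME-180 cells bearing a STAT Inducible Element beta-lactamase reporter; 5 h co-exposure to compound and 40 pM IL-6; values normalized to 300 pM IL-6 and 125 nM JAK inhibitor controls.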
# [9] = target: Glucocorticoid receptor (Homo sapiens) (UniProt P04150); assay: GR-GFP Redistribution (AID 450;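 active means compounds whose dose series gives a full or clear partial fitted curve of increased nuclear translocation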; further: potency means the concentration at half of the fitted maximal effect); conditions: U2OS GR-GFP nuclear translocation, laser cytometry, 2 h
# Chain of Glucocorticoid receptor (Homo sapiens) (P04150 whole entry, looked up): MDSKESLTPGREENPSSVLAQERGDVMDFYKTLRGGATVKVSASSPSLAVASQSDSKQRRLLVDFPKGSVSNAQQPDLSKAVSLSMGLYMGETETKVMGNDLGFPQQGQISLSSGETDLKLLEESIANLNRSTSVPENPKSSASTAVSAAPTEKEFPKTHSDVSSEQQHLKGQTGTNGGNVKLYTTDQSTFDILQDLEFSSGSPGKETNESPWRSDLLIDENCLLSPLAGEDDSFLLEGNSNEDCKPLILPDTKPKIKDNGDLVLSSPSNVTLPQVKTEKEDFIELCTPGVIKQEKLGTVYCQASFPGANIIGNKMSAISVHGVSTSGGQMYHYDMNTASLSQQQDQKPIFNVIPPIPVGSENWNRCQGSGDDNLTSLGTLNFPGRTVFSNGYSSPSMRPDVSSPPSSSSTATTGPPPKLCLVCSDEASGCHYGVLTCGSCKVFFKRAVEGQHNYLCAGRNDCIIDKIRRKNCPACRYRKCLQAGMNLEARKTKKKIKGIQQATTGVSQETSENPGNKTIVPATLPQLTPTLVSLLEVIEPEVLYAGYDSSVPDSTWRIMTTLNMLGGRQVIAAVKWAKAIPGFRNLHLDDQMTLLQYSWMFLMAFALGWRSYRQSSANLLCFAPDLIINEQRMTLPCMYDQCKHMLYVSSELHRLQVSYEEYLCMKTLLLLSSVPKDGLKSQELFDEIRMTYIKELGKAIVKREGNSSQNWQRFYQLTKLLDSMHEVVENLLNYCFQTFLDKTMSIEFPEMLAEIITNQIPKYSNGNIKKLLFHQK
# Chain of Rap guanine nucleotide exchange factor 3 (Homo sapiens) (O95398 whole entry, looked up): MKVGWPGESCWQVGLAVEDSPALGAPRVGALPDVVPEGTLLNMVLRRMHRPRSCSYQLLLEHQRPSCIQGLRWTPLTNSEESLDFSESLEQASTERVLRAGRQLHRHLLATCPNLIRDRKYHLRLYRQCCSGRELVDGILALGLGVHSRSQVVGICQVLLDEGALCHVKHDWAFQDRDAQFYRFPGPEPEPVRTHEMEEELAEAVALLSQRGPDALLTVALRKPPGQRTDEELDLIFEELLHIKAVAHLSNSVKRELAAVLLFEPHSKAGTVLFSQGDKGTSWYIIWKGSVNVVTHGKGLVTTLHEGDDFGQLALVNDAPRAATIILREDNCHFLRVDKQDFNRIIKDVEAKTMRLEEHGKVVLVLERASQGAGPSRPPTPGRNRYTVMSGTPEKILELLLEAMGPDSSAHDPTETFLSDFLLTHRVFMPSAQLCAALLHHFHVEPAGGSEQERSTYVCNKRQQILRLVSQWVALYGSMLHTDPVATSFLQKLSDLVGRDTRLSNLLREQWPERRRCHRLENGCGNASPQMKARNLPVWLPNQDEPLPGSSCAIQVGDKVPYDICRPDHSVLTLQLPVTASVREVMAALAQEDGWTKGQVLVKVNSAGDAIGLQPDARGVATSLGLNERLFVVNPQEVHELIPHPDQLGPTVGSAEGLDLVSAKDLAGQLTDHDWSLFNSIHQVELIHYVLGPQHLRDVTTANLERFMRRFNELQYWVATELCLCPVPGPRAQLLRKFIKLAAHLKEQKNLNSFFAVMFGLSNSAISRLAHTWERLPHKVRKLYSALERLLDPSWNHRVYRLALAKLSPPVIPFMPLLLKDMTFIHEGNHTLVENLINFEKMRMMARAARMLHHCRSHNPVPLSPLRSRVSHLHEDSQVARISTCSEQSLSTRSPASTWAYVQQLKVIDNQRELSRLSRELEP
# Chain of Rap guanine nucleotide exchange factor 4 (Homo sapiens) (Q8WZA2 whole entry, looked up): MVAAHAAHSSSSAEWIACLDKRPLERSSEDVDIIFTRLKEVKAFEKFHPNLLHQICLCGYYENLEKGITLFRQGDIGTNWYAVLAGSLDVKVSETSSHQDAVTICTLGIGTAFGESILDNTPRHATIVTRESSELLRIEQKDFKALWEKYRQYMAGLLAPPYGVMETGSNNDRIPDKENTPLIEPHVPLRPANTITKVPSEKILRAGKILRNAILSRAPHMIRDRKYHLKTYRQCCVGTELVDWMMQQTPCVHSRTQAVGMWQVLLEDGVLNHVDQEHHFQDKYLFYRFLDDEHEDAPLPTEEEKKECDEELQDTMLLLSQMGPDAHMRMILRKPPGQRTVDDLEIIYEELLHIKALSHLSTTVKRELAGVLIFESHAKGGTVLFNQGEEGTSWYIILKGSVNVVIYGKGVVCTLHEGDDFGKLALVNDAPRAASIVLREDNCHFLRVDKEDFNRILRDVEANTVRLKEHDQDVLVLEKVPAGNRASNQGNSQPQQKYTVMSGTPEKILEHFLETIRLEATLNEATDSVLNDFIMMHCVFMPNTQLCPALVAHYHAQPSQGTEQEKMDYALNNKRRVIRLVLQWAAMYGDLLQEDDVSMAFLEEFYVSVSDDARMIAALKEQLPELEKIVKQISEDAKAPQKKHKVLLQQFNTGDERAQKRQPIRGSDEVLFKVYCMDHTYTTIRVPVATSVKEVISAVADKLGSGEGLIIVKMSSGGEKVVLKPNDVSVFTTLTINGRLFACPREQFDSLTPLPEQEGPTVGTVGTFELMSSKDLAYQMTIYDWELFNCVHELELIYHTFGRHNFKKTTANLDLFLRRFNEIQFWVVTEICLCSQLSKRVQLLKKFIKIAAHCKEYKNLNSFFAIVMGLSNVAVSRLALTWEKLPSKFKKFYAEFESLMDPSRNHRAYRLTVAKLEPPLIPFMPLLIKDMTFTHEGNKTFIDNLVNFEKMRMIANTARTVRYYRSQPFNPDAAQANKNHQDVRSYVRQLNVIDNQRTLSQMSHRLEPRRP
smiles,measurement,setting,value
COCc1cc(C)nc(SCC(=O)c2ccc(O)c(O)c2)c1C#N,Potency,[1],37.9 µM (active)
same,Potency,[2],inactive
same,Potency,[3],inactive
same,Potency,[4],inactive
same,Potency,[5],inactive
COc1ccc(/C=C2\SC(=S)NC2=O)cc1OS(=O)(=O)c1ccc(NC(C)=O)cc1,Potency,[1],37.9 µM (active)
same,Potency,[2],inactive
same,Potency,[3],inactive
same,Potency,[4],inactive
same,Potency,[5],inactive
Oc1ccc(/C=N/Nc2ncnc3nc[nH]c23)cc1,Potency,[1],inactive
same,Potency,[2],inactive
same,activation,[3],"-0.35% [at 17.1 µM, percent relative to cAMP agonist control]"
same,"activity change, negative = inhibition",[4],4.9% [at 30.8 µM]
same,activation,[5],4.78% [at 30.8 µM]
CC(C)(C(=O)N1CCC1(C)C(=O)NS(=O)(=O)c1cccc(Cl)c1)c1ccccc1 (centres undefined),Potency,[1],75.7 µM (active)
same,Potency,[2],inactive
same,Potency,[3],inactive
same,Potency,[4],inactive
same,Potency,[5],inactive
CCC(NC(=O)Nc1ncccc1C)(C(F)(F)F)C(F)(F)F,"activity change, negative = inhibition",[6],11.9% [at 17.2 µM]
same,"activity change, negative = inhibition",[7],-12% [at 17.2 µM]
same,outcome,[8],inactive
same,Potency,[9],> 20.6 µM
same,Potency,[1],inactive
same,Potency,[2],inactive
same,Potency,[3],inactive
same,Potency,[4],inactive
same,Potency,[5],inactive
O=C(Nc1ccccc1Cc1ccccc1)c1ccccc1NS(=O)(=O)c1ccc(Cl)s1,Potency,[1],22.4 µM (active)
same,Potency,[2],inactive
same,activation,[3],"8.53% [at 17.1 µM, percent relative to cAMP agonist control]"
same,"activity change, negative = inhibition",[4],-15.4% [at 30.8 µM]
same,activation,[5],8.31% [at 30.8 µM]
O=C(N/N=C/c1cc(Cl)c(O)c(Cl)c1)c1cc2c(ccc3ccccc32)o1,Potency,[1],60.1 µM (active)
same,Potency,[2],inactive
same,Potency,[3],inactive
same,Potency,[4],inactive
same,Potency,[5],inactive
COc1ccc(/C=C2/SC(=S)N(NS(=O)(=O)c3ccc(C)cc3)C2=O)cc1,Potency,[1],47.8 µM (active)
same,Potency,[2],inactive
same,Potency,[3],inactive
same,Potency,[4],inactive
same,Potency,[5],inactive
Cc1c(Cl)cccc1NC(=O)Nc1cccnc1,Potency,[1],inactive
same,Potency,[2],inactive
same,Potency,[3],inactive
same,Potency,[4],inactive
same,Potency,[5],inactive
Brc1ccc(C2Nc3cccc4cccc(c34)N2)cc1,Potency,[1],inactive
same,Potency,[2],inactive
same,Potency,[3],inactive
same,Potency,[4],inactive
same,Potency,[5],inactive
N#C/C(=C/c1ccc(N2CCCCC2)o1)C(=O)Nc1ccc(Cl)cc1,Potency,[1],inactive
same,Potency,[2],17.8 µM (active)
same,Potency,[3],100 µM (active)
same,Potency,[4],inactive
same,Potency,[5],12.6 µM (active)
CCOC(=O)c1c(NC(=O)/C=C/c2ccc3c(c2)OCO3)sc(C)c1CC,Potency,[1],inactive
same,Potency,[2],inactive
same,Potency,[3],inactive
same,Potency,[4],inactive
same,Potency,[5],inactive
COc1ccc(C2N(c3ccc(Cl)cc3)N=C(C(C)=O)N(C)N2C(C)=O)cc1 (centres undefined),Potency,[1],inactive
same,Potency,[2],inactive
same,activation,[3],"11.9% [at 17.1 µM, percent relative to cAMP agonist control]"
same,"activity change, negative = inhibition",[4],-11.6% [at 30.8 µM]
same,activation,[5],29.6% [at 30.8 µM]
CCCc1cc(=O)oc2cc(C)cc(OCC(=O)N[C@@H](CSCc3ccccc3)C(=O)O)c12,Potency,[1],inactive
same,Potency,[2],inactive
same,Potency,[3],inactive
same,Potency,[4],inactive
same,Potency,[5],inactive
O=C(c1ccco1)N(Cc1ccccc1)c1cccc([N+](=O)[O-])c1,Potency,[1],inactive
same,Potency,[2],inactive
same,Potency,[3],inactive
same,Potency,[4],inactive
same,Potency,[5],inactive
CCCNC(=O)Cn1c(=O)/c(=C/c2ccc(-c3ccc([N+](=O)[O-])cc3)o2)s/c1=C\C(=O)C(C)(C)C,Potency,[1],37.9 µM (active)
same,Potency,[2],inactive
same,Potency,[3],inactive
same,Potency,[4],inactive
same,Potency,[5],5.01 µM (active)
Cc1cc(C)c(S(=O)(=O)N2CCCC2)c(C)c1,Potency,[1],inactive
same,Potency,[2],inactive
same,Potency,[3],inactive
same,Potency,[4],inactive
same,Potency,[5],inactive
Cc1ccc(S(=O)(=O)NN2C(=O)/C(=C/c3cccc(F)c3)SC2=S)cc1,Potency,[1],23.9 µM (active)
same,Potency,[2],inactive
same,Potency,[3],inactive
same,Potency,[4],inactive
same,Potency,[5],inactive
Cc1ccc(SCCSc2ncccn2)cc1,Potency,[1],inactive
same,Potency,[2],inactive
same,activation,[3],"-2.5% [at 17.1 µM, percent relative to cAMP agonist control]"
same,"activity change, negative = inhibition",[4],-17.4% [at 30.8 µM]
same,activation,[5],-4.72% [at 30.8 µM]
O=C(CCCN1C(=O)/C(=C/c2ccccc2)SC1=S)Nc1ccccc1O,Potency,[1],inactive
same,Potency,[2],inactive
same,Potency,[3],inactive
same,Potency,[4],inactive
same,Potency,[5],inactive
CCOc1ccccc1OCC(=O)Nc1cc(S(=O)(=O)N2CCCCC2)ccc1N1CCN(CC)CC1,Potency,[1],inactive
same,Potency,[2],inactive
same,Potency,[3],inactive
same,Potency,[4],inactive
same,Potency,[5],inactive
Nc1nc2c(ncn2[C@@H]2O[C@H](CNS(=O)(=O)N3CCCC3)[C@@H](O)[C@H]2O)c(=O)[nH]1,Potency,[1],inactive
same,Potency,[2],inactive
same,Potency,[3],inactive
same,Potency,[4],inactive
same,Potency,[5],inactive
O=C(N/N=C/c1c(O)n(-c2ccccc2Cl)c(=O)c2ccccc12)C1COc2ccccc2O1 (centres undefined),Potency,[1],42.6 µM (active)
same,Potency,[2],inactive
same,Potency,[3],inactive
same,Potency,[4],inactive
same,Potency,[5],inactive
COc1ccccc1OCCOc1ccc(/C=C2\C(=N)N3N=C(S(C)(=O)=O)SC3=NC2=O)cc1,Potency,[1],67.5 µM (active)
same,Potency,[2],inactive
same,Potency,[3],inactive
same,Potency,[4],inactive
same,Potency,[5],inactive

# From PubChem BioAssay (NCATS)
